# Screening data (PubChem)
# NS1 inh: qHTS Assay for Inhibitors of Influenza NS1 Protein Function; Potency, µM (series often up to 46.1 µM), for inactives: at the highest dose activity, positive = more growth; 270,000 compounds, 0.4% hits; AID 2326, 2010; also: potency is read from the fitted curve at half-maximal effect; actives are rising curves; nearly all actives have a fitted effect of over 50% in size
#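 In this qHTS, NS1 from influenza A is expressed in budding yeast, where it slows growth. Cells are switched from glucose to 2% galactose medium (pH 6.0, -URA), treated with compound, and growth recovery is read at OD600.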
# TbPYK inhibitor: qHTS of Trypanosoma Brucei Inhibitors; Potency, µM (titrated, usually from 76.8 µM), for the others: at the highest dose activity, negative = inhibition, usual class: inhibitors; 410,000 compounds, 0.12% hits; TbPYK enzyme, Kinase-Glo Plus ATP luminescence, 45 min; pyruvate kinase (Trypanosoma brucei), Q57TT1; active = well fitted curve in the direction sought with a large enough effect; inconclusive = small, poorly fitted or top-dose-only effect, or another doubt; inactive = no such curve, though single readings can be large; an effect the other way counts as inactive or inconclusive; also: potency is read from the fitted curve at half-maximal effect; % is scaled to controls: 0 for no effect and ±100 for the full control effect; nearly all actives have a fitted effect of over 50% in size
#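 Activity of T. brucei pyruvate kinase was followed by Kinase-Glo Plus luminescence after the enzyme reacted 45 min at room temperature with 130 uM ADP (final) and substrate. Test compounds were added before ADP at multiple concentrations.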
# LmPK inh: qHTS Assay for Inhibitors of Leishmania Mexicana Pyruvate Kinase (LmPK). 290,000 compounds, 0.37% hits. purified LmPK, Kinase-Glo ATP luminescence, 1 h. Q27686. Potency, µM (top dose mostly 57.5 µM), without a hit: at the top dose activity change, negative = inhibition, hits mostly inhibitors; active = well fitted curve in the direction sought with a large enough effect; inconclusive = small, poorly fitted or top-dose-only effect, or another doubt; inactive = no such curve, though single readings can be large; an effect the other way counts as inactive or inconclusive; also: potency is read from the fitted curve at half-maximal effect; % is scaled to controls: 0 for no effect and ±100 for the full control effect
# Target sequence (Q27686 whole entry, looked up): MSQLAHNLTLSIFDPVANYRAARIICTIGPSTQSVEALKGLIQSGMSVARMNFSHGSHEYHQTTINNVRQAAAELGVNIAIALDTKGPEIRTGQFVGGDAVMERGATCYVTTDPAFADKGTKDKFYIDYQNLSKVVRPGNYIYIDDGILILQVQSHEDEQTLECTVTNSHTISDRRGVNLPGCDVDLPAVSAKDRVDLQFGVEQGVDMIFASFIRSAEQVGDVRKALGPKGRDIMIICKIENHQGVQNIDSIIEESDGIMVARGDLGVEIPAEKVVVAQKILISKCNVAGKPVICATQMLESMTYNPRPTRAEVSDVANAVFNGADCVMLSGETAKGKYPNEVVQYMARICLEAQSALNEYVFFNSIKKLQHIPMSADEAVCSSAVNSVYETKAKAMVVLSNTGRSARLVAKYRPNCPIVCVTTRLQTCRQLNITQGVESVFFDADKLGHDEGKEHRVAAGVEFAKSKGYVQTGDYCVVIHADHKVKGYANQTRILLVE
#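 qHTS format; LmPK 0.1 nM; substrates PEP 0.5 mM and ADP 0.1 mM. One-hour room-temperature incubation, then coupled luciferase luminescence; 0.5 nM enzyme wells mark activation.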
# Shiga toxin inh: A qHTS for Small Molecule Inhibitors of Shiga Toxin. Vero cells, Shiga toxin protein synthesis inhibition reporter. inhibition, % at 38.7 µM. 290,000 compounds, 9.2% hits; in the data active = inhibition mostly above about 28%, no sharp cut-off; inactive = mostly below about 43%; also: 0% is about no effect
# Cycloheximide cs: Cycloheximide Counterscreen for Small Molecule Inhibitors of Shiga Toxin | cell reporter, cycloheximide protein synthesis inhibition counterscreen | 300,000 compounds, 12% hits | max response, % | AID 2314, 2010; in the data active = max response mostly above about 13%, no sharp cut-off; inactive = mostly below about 14%; also: read at 38.3 µM for the half of the compounds with a filed dose; 0% is about no effect
# SARS PLP yeast: qHTS of Yeast-based Assay for SARS-CoV PLP. Potency, µM (highest dose often 32.9 µM), for inactives: at the top dose activity, positive = growth rescue, most hits filed as activators. 330,000 compounds, 0.19% hits. S. cerevisiae expressing SARS-CoV PLpro, growth rescue. AID 485353, 2010; also: potency is read from the fitted curve at half-maximal effect; 0% is about no effect; nearly all actives have a fitted effect of over 55% in size
# NS1 inh valid: Assay for Inhibitors of Influenza NS1 Protein Function: Hit Validation; shares compounds with NS1 inh; influenza NS1 function cell assay, 15-point titration; activity change, negative = inhibition, % at 32.9 µM; 1,400 tested, under 10 active; AID 492980, 2010; also: 0% is about no effect
# An asterisk follows results filed as active; ? = inconclusive; nt = no result given; ! = repeats disagree. Shown is part of a subset that was picked to be rich in hits. Unless noted, calls follow the shape of the full dose curve.
SMILES,NS1 inh,TbPYK inhibitor,LmPK inh,Shiga toxin inh,Cycloheximide cs,SARS PLP yeast,NS1 inh valid
COc1ccc(NC(=O)c2cccc(OC(=S)N3CCOCC3)c2)cc1,-2%,-1%,-6%,21,6,1%,nt
O=C(O)CCC(=O)OCCN(Cc1ccc(Oc2ccc([N+](=O)[O-])cc2)cc1)C(=O)C(Cl)Cl,nt,-22%,nt,nt,nt,nt,nt
COc1cccc(C2CC(c3ccc(Cl)cc3)Nc3nc(N)nn32)c1 (stereo unspecified),7.1µM*,-3%,0%,2,4,22%,-11
Cc1cc2cc(CN3C(=O)c4ccccc4C3=O)ccc2[nH]1,?,-1%,9%,-3,-3,29%,21
CCC1CCc2c(sc(NC(=O)c3cnccn3)c2C(N)=O)C1 (stereo unspecified),-13%,-18%,-4%,nt,-3,2%,nt
CC1CCCCN1C(=O)CSc1nnc2c(n1)[nH]c1ccc(F)cc12 (stereo unspecified),-4%,0%,-5%,-4,-2,1%,nt
O=C(CSc1nnnn1-c1ccccc1)CC(=O)Nc1ccc(Cl)cc1,2.5µM*,-15%,1%,17,8,-5%,10
O=C(Cc1ccc(NC(=O)C2CCN(C(=O)C3CCC3)CC2)cc1)Nc1cccc(C(=O)N2CCCC2)c1,nt,0%,nt,nt,nt,nt,nt
COc1ccc(/C=C/c2nc(-c3ccccc3O)n(-c3ccccc3)n2)cc1OC,nt,2%,nt,nt,nt,nt,nt
CN(/N=C\c1ccc(O)c(O)c1)c1nc(-c2ccccc2)cc(-c2ccccc2)n1,8.9µM*,-13%,0%,11,7,-53%,?
CCC(=NCC1CCCO1)c1c(O)n(Cc2ccccc2)c(=O)[nH]c1=O (stereo unspecified),5%,-7%,0%,-3,-5,-4%,nt
O=C(CSc1nnc(-c2ccc(O)cc2)n1-c1ccccc1)CC(=O)Nc1ccccc1,10µM*,-17%,1%,-7,7,-4%,23
COc1ccc2c(c1)Cc1sc(NC(=O)c3cccnc3)nc1-2,21%,-11%,-29%,13,6,0%,nt
Nc1cc(N)nc(SCC(=O)Nc2ccc3c(c2)OCCCO3)n1,1.8µM*,-4%,1%,41,23*,3%,8
O=C(c1cnn(-c2ccccc2)c1)c1cc(Br)ccc1O,nt,3%,nt,nt,nt,-1%,nt
CCOC(=O)N1CCN(C(=O)CCC(=O)N2CCOc3ccc(C)cc32)CC1,5.6µM*,-5%,-2%,-33,13,7%,-7
Cc1cc(C)c(-c2cc(NC(=O)COC(=O)c3ccc(CO)cc3)n(-c3ccccc3)n2)cc1C,11µM*,10%,6%,6,7,0%,-14
COc1ccc2c(c1)c(C(=O)O)c(C)n2CCc1ccc(OC)c(OC)c1,6.3µM*,-7%,3%,nt,2,-2%,6
CC(=O)c1cccc(NS(=O)(=O)c2ccc(N/C=C/C(=O)c3ccc(F)cc3)cc2)c1,?,1%,5%,110*,46*,4%,-20
O=C(/C=C/c1ccc([N+](=O)[O-])cc1)c1cccs1,1%,-1%,-2%,-8,3,-1%,nt
Cc1cc(C)c(/C=C/c2onc(C)c2S(=O)(=O)N2CCC(C(=O)NCc3ccco3)CC2)c(C)c1,nt,-2%,nt,nt,nt,nt,nt
Cc1ccc(C(=O)N/C(=C/c2ccco2)C(=O)N2CCCCCC2)cc1,?,6%,0%,24,-3,1%,-4
CCCCn1c(C)cc2cc(O)ccc21,10µM*,-7%,7%,-22,7,-9%,?
COc1cc(CNc2nc3ccccc3n2Cc2ccccc2)ccc1O,nt,3%,nt,nt,nt,nt,nt
CN(C)C(=O)c1ccc(-c2nnc(OCc3nc4ccccc4n3C)c3ccccc23)cc1,nt,4%,nt,nt,nt,nt,nt
SMILES,NS1 inh,TbPYK inhibitor,LmPK inh,Shiga toxin inh,Cycloheximide cs,SARS PLP yeast,NS1 inh valid
CSc1cccc(NC(=S)NC(=O)c2cccnc2)c1,5%,0%,5%,12,10,16%,nt
O=C(C1CCCC1)N1CCC(CC2CC(c3cccc(Br)c3)=NO2)(C(=O)NCC2CCCCC2)CC1 (stereo unspecified),22µM*,0%,2%,-2,-4,3%,-19
O=C(N/N=C/c1ccc(Cl)c([N+](=O)[O-])c1)c1cc(-c2ccc3c4c(cccc24)CC3)n[nH]1,5µM*,-4%,4%,-6,-4,1%,-1
Cc1cc(-c2sccc2Br)nc(-n2cccc2)n1,13%,9%,0%,22,5,-1%,nt
COc1ccccc1CNC(=O)CCn1c(=O)c2ccccc2n(CC(=O)Nc2ccc(C)cc2Cl)c1=O,nt,7%,nt,nt,nt,nt,nt
S=C(NCCc1ccccc1)Nc1ncccn1,nt,-7%,nt,nt,nt,nt,nt
Oc1ccccc1-c1nnco1,nt,2%,nt,nt,nt,nt,nt
CCc1ccc(NC(=O)CC2C(=O)N(c3ccc(OC)cc3)C(=O)N2Cc2ccc(OC)cc2)cc1 (stereo unspecified),nt,-3%,nt,nt,nt,nt,nt
COc1cc(C)c(NC(=O)COc2cccc3c2OC(C)(C)C3)cc1OC,nt,1%,nt,nt,nt,-3%,nt
CN(C)S(=O)(=O)c1cc(NC(=O)CSc2cccc[n+]2[O-])ccc1Cl,nt,-3%,nt,nt,nt,0%,nt
C/C(=N\Nc1nc2ccc(Cl)cc2o1)c1ccccc1,8.9µM*,1%,4%,74*,27*,-2%,?
CCN(CC)CCCN=Cc1c(O)n(CCc2ccc(F)cc2)c(=O)[nH]c1=O,?,-2%,8%,-9,-1,6%,-10
O=C(Cc1c(F)cccc1Cl)OCN1C(=O)c2ccccc2C1=O,2.2µM*,-9%,-4%,-8,-1,9%,-6
CCSc1nc2c([nH]c3ccccc32)c(=O)n1-c1cccc(OC)c1,nt,-5%,nt,nt,nt,nt,nt
CC(=O)c1cnc2cc(C)nn2c1C,2%,-8%,-4%,-4,-2,3%,nt
O=C(NNC1=C(C(=O)C(F)(F)F)CCC1)c1ccccc1Cl,-115%,-4%,0%,22,9,-6%,nt
CCCC(C)C(=O)Nc1nc(C)c(-c2csc(Nc3ccc(Cl)cc3)n2)s1 (stereo unspecified),4.5µM*,-1%,-1%,7,1,-4%,-10
Brc1ccccc1-n1ncc2c1ncn1nc(Cc3ccccc3)nc21,nt,2%,nt,nt,nt,nt,nt
CCNC(=O)CC1C(=O)N(c2ccc(C)cc2)C(=O)N1CCC(C)C (stereo unspecified),-3%,0%,1%,-5,-2,-1%,nt
O=C(O)c1cccc(NC(=O)c2ccc(N3C(=O)c4ccc(C(=O)Nc5cccc(C(=O)O)c5)cc4C3=O)cc2)c1,1%,-4%,-6%,36,2,6%,nt
